Values without a mark were called inactive. Calls of active or inactive are those of the source. Cut-off read from the data, not from the text of the source: active = fold change mostly below about -2 (no sharp cut-off); inactive = mostly above about -1.8.
Assay: modulation of TERT promoter-driven luciferase – cell-based, luciferase reporter, human, primary screen (AID 1259240)
Details: A2780 TERT promoter luciferase reporter, 16 h; at 20 µM, fold versus average of vehicle-only wells

| SMILES | outcome | fold change |
| --- | --- | --- |
| CCC(Sc1nnc(-c2c[nH]c3ccccc23)n1CCOC)C(=O)OC (centres undefined) | inactive |  |
| CN1C(=O)/C(=C/c2cn(CC(=O)N3CCCCC3)c3ccccc23)c2ccccc21 |  | -1.35 |
| CC1=CC(=O)OC1Cc1ccc2ccccc2n1 (centres undefined) |  | -1.06 |
| COc1ccc(C2C3C(=O)N(C(C)C)C(=O)C3ON2c2ccc(Cl)cc2)cc1 (centres undefined) |  | -1.62 |
| Cc1ccc(-c2cc(C(F)F)n3ncc(C(=O)N4CCC(C)CC4)c3n2)cc1 |  | 1.16 |
| COc1ccc2cc3c(N)nn(C(=O)CCS(=O)(=O)c4ccccc4)c3nc2c1 |  | -1.33 |
| CC1CCC(NC(=O)Cn2c(=O)c(C(F)(F)F)nc3ccccc32)CC1 (centres undefined) |  | -1.07 |
| CCN(CC)C(=O)c1sc(N2C(=O)Nc3ccccc3N2O)c(C(=O)OC)c1C |  | 1.14 |
| CCCCNc1c(N2CCN(C(=O)OCC)CC2)c(=O)c1=O |  | 1.31 |
| Cc1ccc(-c2csc3ncnc(NCCC(=O)O)c23)cc1 |  | 1.18 |
| Cc1cc(Cl)ccc1OCc1nc(-c2ccc(-n3cccc3)cc2)no1 |  | -1.5 |
| COc1cc2c(c(OC)c1)C(c1ccc(Br)cc1)CC(=O)N2 (centres undefined) |  | 1.09 |
| Cc1ccc(OCc2nc(-c3ccc(-n4cccc4)cc3)no2)cc1C |  | -2.34 (active) |
| Cc1nc(SCC(=O)Nc2cc(C)on2)c2c(=O)n(C)c(=O)n(C)c2n1 |  | -1.1 |
| COc1ccccc1/C=C/C=c1\sc2nc(-c3ccco3)nn2c1=O |  | 1.41 |
| Cn1nc(-c2ccc(C(=O)N3CCCC3)cc2)c2ccccc2c1=O |  | 1.06 |
| COc1nnc(-c2ccc(N3CCCCC3)c(N)c2)c2ccccc12 |  | -1.98 |
| CCOC(=O)C1CCN(c2c(N3CCN(CC)CC3)c(=O)c2=O)CC1 |  | 1.21 |
| Cc1c(NC(=O)c2cc(CC(C)C)on2)c(=O)n(-c2ccccc2)n1C |  | -1.7 |
| CCn1c(SCC(=O)N2CCCc3ccccc32)nnc1-c1c[nH]c2ccccc12 | inactive |  |

| SMILES | outcome | fold change |
| --- | --- | --- |
| CCc1ccc2c(c1)c1n[nH]c(=S)nc1n2CC |  | 1.17 |
| CC(C)Cc1c(O)nc(SCCN2CCOCC2)[nH]c1=O |  | -1.64 |
| CCOC(=O)CSc1nnc(-c2c[nH]c3ccccc23)n1C | inactive |  |
| O=C(Nc1cccc(C(F)(F)F)c1)Nc1ccc2snnc2c1 |  | -1.55 |
| CN1C(=O)C(O)(CC(=O)c2ccccc2O)c2cc(Br)ccc21 (centres undefined) |  | 1.07 |
| CCN(CCO)CCNc1cc(N2CCCC(C)C2)c2noc3c2c1C(=O)c1ccccc1-3 (centres undefined) |  | -6.87 (active) |
| O=C1SC(Nc2ccccc2F)C(=O)N1c1ccccc1 (centres undefined) |  | 1.65 |
| COc1ccccc1-c1c(C)nn2c(N3CCOCC3)cc(C)nc12 |  | 1.18 |
| C=CCOc1cccc(C2c3c(oc4ccccc4c3=O)C(=O)N2c2nc(C)c(C(C)=O)s2)c1 (centres undefined) |  | 1.02 |
| Clc1ccc(Nc2c(-c3c[nH]c4ccccc34)nc3cnccn23)cc1 |  | -1.4 |
| CCOC(=O)c1sc2nccc3c2c1N=CN3c1ccccc1 |  | -1.96 |
| CCOC(=O)c1ccc(N2C(=O)c3n[nH]c(-c4ccco4)c3C2c2ccc(C)cc2)cc1 (centres undefined) |  | -2.14 (active) |
| CCN(CC)CCNc1nc2c(c(=O)[nH]c(=O)n2C)n1CCCc1ccccc1 |  | -2.06 (active) |
| O=c1[nH]c(CN2CCN(CCO)CC2)nc2ccccc12 | inactive |  |
| COc1cccc(N=c2oc3c(OC)cccc3cc2S(=O)(=O)c2ccccc2)c1 |  | -1.92 |
| Cc1ccc(-c2cc(C(F)F)n3ncc(C(=O)NCc4cccnc4)c3n2)cc1 |  | -1.5 |
| CC(C)CCNC(=O)C1CCC(CNS(=O)(=O)c2cccc3nsnc23)CC1 (centres undefined) |  | -1.62 |
| O=C(CC(=O)Nc1ccc(F)cc1F)Nc1ccc2nc3n(c(=O)c2c1)CCCCC3 |  | -1.32 |
| CCCc1nc2ccccc2c2nc(N)nn12 |  | -2.02 (active) |
